# Test results reported in ChEMBL document CHEMBL1961873, “Compounds: GSK PKIS; Assays: Nanosyn kinase panel” (2012).
# Columns and labels:
# [1] = target: Ribosomal protein S6 kinase alpha-6 (Homo sapiens) (UniProt Q9UK32); details: at 1 µM;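 further: each value is a mean inhibition of RSK4 from a GSK PKIS panel screen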
# [2] = target: T1, Serine/threonine-protein kinase Sgk1 (Homo sapiens) (UniProt O00141); details: at 0.1 µM
# T1 sequence (whole entry): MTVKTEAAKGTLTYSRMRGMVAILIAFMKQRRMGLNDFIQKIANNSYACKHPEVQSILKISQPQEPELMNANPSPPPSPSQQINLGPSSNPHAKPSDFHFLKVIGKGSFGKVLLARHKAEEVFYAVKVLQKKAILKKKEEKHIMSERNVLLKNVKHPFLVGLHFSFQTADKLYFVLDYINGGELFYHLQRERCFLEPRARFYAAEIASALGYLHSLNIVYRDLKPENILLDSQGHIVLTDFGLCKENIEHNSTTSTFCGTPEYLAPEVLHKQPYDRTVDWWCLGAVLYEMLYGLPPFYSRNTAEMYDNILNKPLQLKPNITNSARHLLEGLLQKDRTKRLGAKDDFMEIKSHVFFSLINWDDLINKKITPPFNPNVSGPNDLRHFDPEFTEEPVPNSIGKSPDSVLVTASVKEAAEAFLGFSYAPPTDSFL
# [3] = target: T1, Serine/threonine-protein kinase Sgk1 (Homo sapiens); details: at 1 µM
# [4] = target: T2, Serine/threonine-protein kinase Sgk2 (Homo sapiens) (UniProt Q9HBY8); details: at 0.1 µM
# T2 sequence (whole entry): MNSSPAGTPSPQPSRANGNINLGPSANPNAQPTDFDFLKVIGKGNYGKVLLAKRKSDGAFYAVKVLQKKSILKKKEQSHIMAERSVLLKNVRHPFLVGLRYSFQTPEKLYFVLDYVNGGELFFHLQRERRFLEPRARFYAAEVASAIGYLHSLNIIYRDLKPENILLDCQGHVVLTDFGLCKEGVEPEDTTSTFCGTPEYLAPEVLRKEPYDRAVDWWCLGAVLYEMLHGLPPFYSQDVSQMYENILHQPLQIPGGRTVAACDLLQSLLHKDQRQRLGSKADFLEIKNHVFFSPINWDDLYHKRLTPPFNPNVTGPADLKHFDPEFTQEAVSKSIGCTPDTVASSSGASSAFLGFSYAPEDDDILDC
# [5] = target: T2, Serine/threonine-protein kinase Sgk2 (Homo sapiens); details: at 1 µM
# [6] = target: T3, Serine/threonine-protein kinase Sgk3 (Homo sapiens) (UniProt Q96BR1); details: at 0.1 µM
# T3 sequence (whole entry): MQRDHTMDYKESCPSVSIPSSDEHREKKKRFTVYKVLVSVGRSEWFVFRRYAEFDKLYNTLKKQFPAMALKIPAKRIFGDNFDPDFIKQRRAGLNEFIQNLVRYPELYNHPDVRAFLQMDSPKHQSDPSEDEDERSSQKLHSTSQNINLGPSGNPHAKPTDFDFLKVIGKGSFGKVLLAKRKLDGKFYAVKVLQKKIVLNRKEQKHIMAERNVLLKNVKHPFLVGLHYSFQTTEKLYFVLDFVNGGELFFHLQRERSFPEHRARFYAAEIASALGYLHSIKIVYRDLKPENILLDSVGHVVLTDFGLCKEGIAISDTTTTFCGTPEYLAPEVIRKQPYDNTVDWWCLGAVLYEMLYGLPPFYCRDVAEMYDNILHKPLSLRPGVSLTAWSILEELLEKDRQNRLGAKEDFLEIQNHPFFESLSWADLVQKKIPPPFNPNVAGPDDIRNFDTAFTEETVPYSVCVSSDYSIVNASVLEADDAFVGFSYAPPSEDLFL
# [7] = target: T3, Serine/threonine-protein kinase Sgk3 (Homo sapiens); details: at 1 µM
# [8] = target: 5'-AMP-activated protein kinase catalytic subunit alpha-1 (Homo sapiens) (UniProt Q13131); details: at 0.1 µM
# 5'-AMP-activated protein kinase catalytic subunit alpha-1 (Homo sapiens), sequence (Q13131 whole entry, looked up): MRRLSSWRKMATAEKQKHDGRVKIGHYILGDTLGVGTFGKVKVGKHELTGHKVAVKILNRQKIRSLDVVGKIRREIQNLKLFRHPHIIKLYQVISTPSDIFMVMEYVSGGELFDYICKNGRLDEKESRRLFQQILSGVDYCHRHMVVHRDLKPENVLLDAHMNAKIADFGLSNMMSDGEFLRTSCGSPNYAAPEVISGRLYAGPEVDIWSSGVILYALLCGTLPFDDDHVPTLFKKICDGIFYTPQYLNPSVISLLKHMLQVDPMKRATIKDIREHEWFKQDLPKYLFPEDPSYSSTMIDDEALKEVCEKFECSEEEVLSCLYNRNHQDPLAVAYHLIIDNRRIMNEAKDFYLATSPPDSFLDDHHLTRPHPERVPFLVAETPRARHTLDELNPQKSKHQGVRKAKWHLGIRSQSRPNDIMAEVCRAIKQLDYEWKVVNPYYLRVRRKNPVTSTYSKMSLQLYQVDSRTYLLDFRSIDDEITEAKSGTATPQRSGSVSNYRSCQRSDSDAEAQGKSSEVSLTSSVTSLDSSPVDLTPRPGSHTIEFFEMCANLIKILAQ
# [9] = target: 5'-AMP-activated protein kinase catalytic subunit alpha-1 (Homo sapiens) (UniProt Q13131); details: at 1 µM
# [10] = target: 5'-AMP-activated protein kinase catalytic subunit alpha-2 (Homo sapiens) (UniProt P54646); details: at 0.1 µM
# 5'-AMP-activated protein kinase catalytic subunit alpha-2 (Homo sapiens), sequence (P54646 whole entry, looked up): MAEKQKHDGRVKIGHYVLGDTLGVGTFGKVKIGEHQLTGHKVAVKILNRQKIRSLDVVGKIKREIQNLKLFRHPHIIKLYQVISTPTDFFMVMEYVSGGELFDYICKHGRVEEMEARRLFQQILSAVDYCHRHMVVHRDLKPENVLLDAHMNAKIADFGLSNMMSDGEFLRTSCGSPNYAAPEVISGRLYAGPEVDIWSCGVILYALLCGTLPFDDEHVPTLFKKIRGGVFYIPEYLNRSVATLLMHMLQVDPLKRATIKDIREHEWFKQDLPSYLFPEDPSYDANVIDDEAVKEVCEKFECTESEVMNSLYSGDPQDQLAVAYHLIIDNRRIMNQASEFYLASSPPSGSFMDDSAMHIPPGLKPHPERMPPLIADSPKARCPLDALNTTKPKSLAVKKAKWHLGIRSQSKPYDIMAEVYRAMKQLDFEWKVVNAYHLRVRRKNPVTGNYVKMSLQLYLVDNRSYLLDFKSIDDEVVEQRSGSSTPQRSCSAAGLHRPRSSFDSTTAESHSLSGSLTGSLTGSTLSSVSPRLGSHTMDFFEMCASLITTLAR
# [11] = target: 5'-AMP-activated protein kinase catalytic subunit alpha-2 (Homo sapiens) (UniProt P54646); details: at 1 µM
# [12] = target: T4, NUAK family SNF1-like kinase 1 (Homo sapiens) (UniProt O60285); details: at 0.1 µM
# T4 sequence (whole entry): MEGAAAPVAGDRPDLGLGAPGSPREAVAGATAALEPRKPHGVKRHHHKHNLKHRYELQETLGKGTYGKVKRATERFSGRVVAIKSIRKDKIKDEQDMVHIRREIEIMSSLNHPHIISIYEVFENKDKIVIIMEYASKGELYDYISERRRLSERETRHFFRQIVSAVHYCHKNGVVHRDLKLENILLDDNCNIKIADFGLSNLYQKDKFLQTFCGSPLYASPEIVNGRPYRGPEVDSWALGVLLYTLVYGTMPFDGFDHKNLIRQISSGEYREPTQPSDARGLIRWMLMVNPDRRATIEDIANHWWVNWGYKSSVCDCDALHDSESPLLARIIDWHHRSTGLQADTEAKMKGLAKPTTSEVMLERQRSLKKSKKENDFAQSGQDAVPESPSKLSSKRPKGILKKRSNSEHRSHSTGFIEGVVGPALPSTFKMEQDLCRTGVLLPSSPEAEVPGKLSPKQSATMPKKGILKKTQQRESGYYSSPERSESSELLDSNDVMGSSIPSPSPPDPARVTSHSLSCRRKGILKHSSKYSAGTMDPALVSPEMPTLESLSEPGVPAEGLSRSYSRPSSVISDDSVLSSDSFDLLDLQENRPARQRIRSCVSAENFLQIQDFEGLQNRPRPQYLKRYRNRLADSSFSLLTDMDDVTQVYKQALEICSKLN
# [13] = target: T4, NUAK family SNF1-like kinase 1 (Homo sapiens); details: at 1 µM
# [14] = target: T5, Serine/threonine-protein kinase BRSK1 (Homo sapiens) (UniProt Q8TDC3); details: at 0.1 µM
# T5 sequence (whole entry): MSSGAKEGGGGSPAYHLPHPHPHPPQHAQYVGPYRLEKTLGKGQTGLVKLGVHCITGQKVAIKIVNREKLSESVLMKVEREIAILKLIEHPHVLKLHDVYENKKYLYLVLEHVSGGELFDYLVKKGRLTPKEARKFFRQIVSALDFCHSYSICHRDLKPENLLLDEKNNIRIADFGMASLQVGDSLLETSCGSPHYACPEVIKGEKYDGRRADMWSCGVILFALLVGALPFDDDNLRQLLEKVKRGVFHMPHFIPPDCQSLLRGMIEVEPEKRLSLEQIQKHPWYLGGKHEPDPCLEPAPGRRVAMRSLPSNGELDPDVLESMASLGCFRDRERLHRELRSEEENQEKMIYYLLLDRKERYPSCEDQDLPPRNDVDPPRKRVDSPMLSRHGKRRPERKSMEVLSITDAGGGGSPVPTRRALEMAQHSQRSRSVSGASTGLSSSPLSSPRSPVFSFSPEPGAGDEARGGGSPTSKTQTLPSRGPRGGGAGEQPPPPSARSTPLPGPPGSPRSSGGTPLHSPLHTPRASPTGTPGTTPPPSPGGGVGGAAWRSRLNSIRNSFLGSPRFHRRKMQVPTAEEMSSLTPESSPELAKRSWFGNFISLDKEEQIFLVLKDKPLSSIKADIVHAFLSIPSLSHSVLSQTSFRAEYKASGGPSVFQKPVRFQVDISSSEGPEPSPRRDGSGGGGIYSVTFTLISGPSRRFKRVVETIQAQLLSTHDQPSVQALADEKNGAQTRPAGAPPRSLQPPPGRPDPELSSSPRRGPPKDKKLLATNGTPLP
# [15] = target: T5, Serine/threonine-protein kinase BRSK1 (Homo sapiens); details: at 1 µM
# [16] = target: T6, Serine/threonine-protein kinase BRSK2 (Homo sapiens) (UniProt Q8IWQ3); details: at 0.1 µM
# T6 sequence (whole entry): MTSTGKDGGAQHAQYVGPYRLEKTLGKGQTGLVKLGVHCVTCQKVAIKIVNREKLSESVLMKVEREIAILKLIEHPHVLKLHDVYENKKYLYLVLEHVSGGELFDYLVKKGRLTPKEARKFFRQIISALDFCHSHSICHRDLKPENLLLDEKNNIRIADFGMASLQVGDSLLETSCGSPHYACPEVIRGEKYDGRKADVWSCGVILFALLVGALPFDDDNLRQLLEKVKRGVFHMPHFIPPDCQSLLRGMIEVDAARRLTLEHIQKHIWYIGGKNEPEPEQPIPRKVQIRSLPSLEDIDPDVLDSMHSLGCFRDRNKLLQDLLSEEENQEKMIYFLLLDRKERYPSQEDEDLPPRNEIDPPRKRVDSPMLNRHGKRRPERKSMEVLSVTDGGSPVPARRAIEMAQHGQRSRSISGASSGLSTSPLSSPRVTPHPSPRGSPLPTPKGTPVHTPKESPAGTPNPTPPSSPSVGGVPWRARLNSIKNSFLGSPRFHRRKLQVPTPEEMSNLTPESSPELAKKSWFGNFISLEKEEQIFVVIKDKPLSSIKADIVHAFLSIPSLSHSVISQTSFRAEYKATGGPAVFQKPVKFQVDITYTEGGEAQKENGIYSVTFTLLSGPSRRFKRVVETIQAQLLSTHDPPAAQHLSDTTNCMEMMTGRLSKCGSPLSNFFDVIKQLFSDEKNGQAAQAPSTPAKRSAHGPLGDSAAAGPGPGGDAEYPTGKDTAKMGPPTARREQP
# [17] = target: T6, Serine/threonine-protein kinase BRSK2 (Homo sapiens); details: at 1 µM
# [18] = target: Calcium/calmodulin-dependent protein kinase type 1D (Homo sapiens) (UniProt Q8IU85); details: at 0.1 µM
# Calcium/calmodulin-dependent protein kinase type 1D (Homo sapiens), sequence (Q8IU85 whole entry, looked up): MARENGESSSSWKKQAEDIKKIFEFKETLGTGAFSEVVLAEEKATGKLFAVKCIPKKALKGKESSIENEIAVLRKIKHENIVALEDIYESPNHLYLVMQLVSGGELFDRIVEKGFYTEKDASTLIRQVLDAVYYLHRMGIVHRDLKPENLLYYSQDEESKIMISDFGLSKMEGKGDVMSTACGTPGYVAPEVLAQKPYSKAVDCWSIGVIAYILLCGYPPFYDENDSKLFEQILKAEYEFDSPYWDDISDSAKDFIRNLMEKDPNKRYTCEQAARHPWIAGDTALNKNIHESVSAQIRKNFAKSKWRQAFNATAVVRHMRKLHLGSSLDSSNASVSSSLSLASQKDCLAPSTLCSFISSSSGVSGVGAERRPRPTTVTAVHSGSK
# [19] = target: Calcium/calmodulin-dependent protein kinase type 1D (Homo sapiens) (UniProt Q8IU85); details: at 1 µM
# [20] = target: Calcium/calmodulin-dependent protein kinase type II subunit alpha (Homo sapiens) (UniProt Q9UQM7); details: at 0.1 µM;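 further: reported values are averages (mean inhibition of CAMK2A)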
# Calcium/calmodulin-dependent protein kinase type II subunit alpha (Homo sapiens), sequence (Q9UQM7 whole entry): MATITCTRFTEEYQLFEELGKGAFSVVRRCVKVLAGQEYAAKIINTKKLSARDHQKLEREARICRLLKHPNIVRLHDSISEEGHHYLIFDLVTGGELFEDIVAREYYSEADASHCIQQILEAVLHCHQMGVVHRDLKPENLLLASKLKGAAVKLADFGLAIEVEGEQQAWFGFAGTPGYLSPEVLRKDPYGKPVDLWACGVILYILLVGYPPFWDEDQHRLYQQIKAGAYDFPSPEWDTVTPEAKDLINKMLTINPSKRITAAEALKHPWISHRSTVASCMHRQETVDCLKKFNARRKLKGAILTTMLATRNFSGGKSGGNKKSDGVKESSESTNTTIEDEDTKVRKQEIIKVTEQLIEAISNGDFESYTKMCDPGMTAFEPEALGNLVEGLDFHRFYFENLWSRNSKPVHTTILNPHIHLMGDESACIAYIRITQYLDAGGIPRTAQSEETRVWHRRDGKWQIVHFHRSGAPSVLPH
# Ribosomal protein S6 kinase alpha-6 (Homo sapiens), sequence (Q9UK32 whole entry): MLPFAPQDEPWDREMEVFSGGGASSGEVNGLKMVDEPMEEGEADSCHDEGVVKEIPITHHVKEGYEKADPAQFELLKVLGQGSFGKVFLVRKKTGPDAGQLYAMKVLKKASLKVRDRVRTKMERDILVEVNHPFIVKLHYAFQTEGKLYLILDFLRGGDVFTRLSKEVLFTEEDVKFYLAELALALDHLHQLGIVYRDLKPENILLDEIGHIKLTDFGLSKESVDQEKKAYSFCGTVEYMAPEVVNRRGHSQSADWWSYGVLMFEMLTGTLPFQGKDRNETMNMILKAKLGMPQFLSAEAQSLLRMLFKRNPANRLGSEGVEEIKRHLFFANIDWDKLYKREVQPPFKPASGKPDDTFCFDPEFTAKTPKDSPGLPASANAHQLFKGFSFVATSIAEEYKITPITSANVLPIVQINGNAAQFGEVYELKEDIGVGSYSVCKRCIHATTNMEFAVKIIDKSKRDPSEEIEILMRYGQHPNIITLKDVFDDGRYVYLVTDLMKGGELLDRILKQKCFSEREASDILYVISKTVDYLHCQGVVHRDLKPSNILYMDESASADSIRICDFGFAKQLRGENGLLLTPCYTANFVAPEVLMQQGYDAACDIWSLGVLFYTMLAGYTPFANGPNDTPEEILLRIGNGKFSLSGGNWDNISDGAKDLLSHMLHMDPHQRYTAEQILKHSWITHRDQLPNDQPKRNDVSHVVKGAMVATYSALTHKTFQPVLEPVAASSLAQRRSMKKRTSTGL
Compound,inhibition [1] [%],inhibition [2] [%],inhibition [3] [%],inhibition [4] [%],inhibition [5] [%],inhibition [6] [%],inhibition [7] [%],inhibition [8] [%],inhibition [9] [%],inhibition [10] [%],inhibition [11] [%],inhibition [12] [%],inhibition [13] [%],inhibition [14] [%],inhibition [15] [%],inhibition [16] [%],inhibition [17] [%],inhibition [18] [%],inhibition [19] [%],inhibition [20] [%]
CS(=O)(=O)CCNCc1cc(-c2cc3c(Nc4ccc(OCc5cccc(F)c5)c(Cl)c4)ncnc3s2)cs1,2.5,2.39,1.38,5.74,2.6,3.92,6.65,2.39,3.88,5.96,3.11,-0.49,3.79,1.37,-0.77,0.67,4.02,0.48,2.27,3.07
COC(=O)Nc1nc2ccc(Sc3ccc(NC(=O)Nc4cc(C(F)(F)F)ccc4F)cc3)cc2[nH]1,0.24,0.54,4.52,0.41,0.74,-0.29,0.03,0.86,0.23,-4.11,1.29,3.62,-4.85,-1.14,0.16,-0.46,1.01,0.9,0.37,3
NS(=O)(=O)c1ccc(Nc2cc(-c3ccc(O)c(F)c3)n[nH]2)cc1,59.5,-0.99,3.11,-0.41,3.07,0.2,-0.29,0.53,15.2,0.54,8.67,2.73,11,0.57,10.9,2.75,16.7,-0.17,0.78,-4.96
CCS(=O)(=O)c1ccc(OC)c(Nc2ncc(-c3ccccc3Cl)o2)c1,3.92,-0.42,2.5,-1.58,-2.15,-0.26,-1.36,1.54,0.82,-1.8,2.95,2.27,1.46,-1,-0.58,0.64,-1.12,0.68,1.43,2.2
NCc1ccc(-n2c(-c3nonc3N)nc3cnccc32)cc1,36.2,5.32,11.7,5.18,17.3,3.68,28.2,5.3,7.27,6.07,8.19,4.91,7.23,4.76,6.27,4.11,8.49,2.03,4.78,4.91
COc1cc(Nc2ncc3c(C)nc(-c4cccc(Oc5ccccc5)c4)n3n2)cc(OC)c1OC,13.2,2.08,-0.71,1.09,-2.63,0.96,-0.95,1.87,13,0.57,7.86,4.33,26.4,1.68,2.44,0.74,3.26,1.34,3.48,3.17
CCS(=O)(=O)c1ccc(OC)c(Nc2ncc(-c3cccc(-c4ccccc4F)c3)o2)c1,0.75,1.23,0.04,1.37,1.29,-0.5,-0.32,0.4,0.95,1.79,1.37,1.73,2.9,-0.47,0.8,0,-0.51,0.44,0.18,-1.21
NC(=O)c1cc(-c2ccncc2)cc(-c2ccccc2)c1N,2.63,4.37,2.48,4.36,3.52,2.61,5.81,3.6,2.86,4.45,4.03,0.7,1.68,2.46,4.23,1.64,2.72,0.15,1.27,2.51
